# Data published in the supplement of paper PMC12645437, “Orthogonal IMiD-Degron Pairs Induce Selective Protein Degradation in Cells” (ACS Chemical Biology, 2025).
# Over roughly 8,300 sequences, “log2 fold change of degron read counts, EGFP-low vs EGFP+ sorted cells (limma voom), compound-induced degradation” has its median near -1.1; the highest 2% begin near 3.2. The sample holds the highest values, similar sequences and a random draw of the others, so the mix is not that of the screen.
# T1: CRBN, Q96SW2
# T1 chain: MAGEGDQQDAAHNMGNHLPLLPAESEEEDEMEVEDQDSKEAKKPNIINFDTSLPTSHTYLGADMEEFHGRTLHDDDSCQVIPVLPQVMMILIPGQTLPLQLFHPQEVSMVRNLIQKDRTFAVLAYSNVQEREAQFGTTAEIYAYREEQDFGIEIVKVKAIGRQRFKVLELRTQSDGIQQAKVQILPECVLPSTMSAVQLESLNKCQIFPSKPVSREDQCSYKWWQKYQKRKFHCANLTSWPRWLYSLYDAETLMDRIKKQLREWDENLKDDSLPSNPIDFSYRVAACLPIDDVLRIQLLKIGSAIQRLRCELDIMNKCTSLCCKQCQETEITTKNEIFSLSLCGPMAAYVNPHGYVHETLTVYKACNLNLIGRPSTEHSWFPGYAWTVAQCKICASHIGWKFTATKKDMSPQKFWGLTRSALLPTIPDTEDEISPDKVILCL
# Target: T1, CRBN, Q96SW2
# Experiment: log2 fold change of degron read counts, EGFP-low vs EGFP+ sorted cells (limma voom), compound-induced degradation; higher = more compound-induced degradation of the degron-EGFP fusion; degrons are variants of IKZF1/3 zinc finger 2; compound dose not given here
# Settings: Jurkat, 18 h
# Protocol: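 Pooled library of 8380 IKZF3 ZF2 degron mutants (positions 146-167 varied within the IKZF3 130-189 degron; only the varied core is printed, flanks not printed) fused to EGFP with IRES-mCherry, lentivirally expressed in Jurkat cells. mCherry+ cells were treated with one IMiD compound for 18 h (dose not stated) and FACS-sorted into EGFP-low and EGFP+ populations. Degron sequences were counted by NGS, and log2FC (EGFP-low vs EGFP+) was estimated by limma voom over 3 biological replicates.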
# [1] = compound: compound 19 (5-tert-butyl-thalidomide)
# [2] = compound: compound 22 (5-morpholino-thalidomide)
# [3] = compound: compound 33 (diphenyl IMiD analogue)
# 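Further: pooled lentiviral library of zinc finger degron-EGFP fusions in mCherry-positive Jurkat cells, FACS-sorted after compound exposure, with degron abundance counted by next-generation sequencing.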
Sequence,log2 fold change of degron read counts [1],log2 fold change of degron read counts [2],log2 fold change of degron read counts [3],log2 fold change of degron read counts (compound: thalidomide)
"FDCNVCGAMFTQKGNLLRHIKL [46F_47D_49N_50V_52G_53A_54M_55F_67L_, Q9UKT9]",-2.41,-2.06,-1.24,-0.963
"FECPQCGAKFTQKGNLLRHIKL [46F_47E_49P_50Q_52G_53A_54K_55F_67L_, Q9UKT9]",-1.95,-2.7,-2.13,0.127
"FWCDICGALFTQKGNLLRHIKL [46F_47W_49D_50I_52G_53A_54L_55F_67L_, Q9UKT9]",2.43,2.23,0.921,-1.11
"FNCPICGAGFTQKGNLLRHIKL [46F_47N_49P_50I_52G_53A_54G_55F_67L_, Q9UKT9]",2.9,0.718,0.577,0.35
"LVCEICGFFCTQKGNLLRHIKL [46L_47V_49E_50I_52G_53F_54F_55C_67L_, Q9UKT9]",0.178,0.388,0.876,1.42
"FSCPICGACFTQKGNLLRHIKL [46F_47S_49P_50I_52G_53A_54C_55F_67L_, Q9UKT9]",2.84,2.22,2.64,1.47
"FQCPICGACFTQKGNLLRHIKL [46F_47Q_49P_50I_52G_53A_54C_55F_67L_, Q9UKT9]",0.828,3.06,2.53,3.77
"FLCPICGACFTQKGNLLRHIKL [46F_47L_49P_50I_52G_53A_54C_55F_67L_, Q9UKT9]",0.664,-0.175,1.79,1.62
"FCCPICGACFTQKGNLLRHIKL [46F_47C_49P_50I_52G_53A_54C_55F_67L_, Q9UKT9]",2.52,2.23,2.82,2.11
"FNCPICGACFTQKGNLLRHIKL [46F_47N_49P_50I_52G_53A_54C_55F_67L_, Q9UKT9]",2.34,1.06,1.37,0.843
"FYCPICGACFTQKGNLLRHIKL [46F_47Y_49P_50I_52G_53A_54C_55F_67L_, Q9UKT9]",3.5,3.63,2.59,1.59
"FWCPICGACFTQKGNLLRHIKL [46F_47W_49P_50I_52G_53A_54C_55F_67L_, Q9UKT9]",3.58,3.31,2.4,1.46
"FMCPICGACFTQKGNLLRHIKL [46F_47M_49P_50I_52G_53A_54C_55F_67L_, Q9UKT9]",-0.174,0.429,2.49,1.41
"FDCPICGACFTQKGNLLRHIKL [46F_47D_49P_50I_52G_53A_54C_55F_67L_, Q9UKT9]",1.96,0.401,2.22,2.13
"FACPICGACFTQKGNLLRHIKL [46F_47A_49P_50I_52G_53A_54C_55F_67L_, Q9UKT9]",3.48,2.09,1.78,1.06
"FVCPICGACFTQKGNLLRHIKL [46F_47V_49P_50I_52G_53A_54C_55F_67L_, Q9UKT9]",0.0061,2.13,2.08,2.38
"FICPICGACFTQKGNLLRHIKL [46F_47I_49P_50I_52G_53A_54C_55F_67L_, Q9UKT9]",-0.628,2.02,1.94,2.17
"FDCDQCGAEFTQKGNLLRHIKL [46F_47D_49D_50Q_52G_53A_54E_55F_67L_, Q9UKT9]",-3.44,-3.7,-3.04,-3.25
"FVCEVCGAFFTQKGNLLRHIKL [46F_47V_49E_50V_52G_53A_54F_55F_67L_, Q9UKT9]",-0.979,-0.472,1.09,0.698
"FDCPQCGAMFTQKGNLLRHIKL [46F_47D_49P_50Q_52G_53A_54M_55F_67L_, Q9UKT9]",-2.55,-2.86,-1.76,-1.75
"FFCNQCGRSFTQKGNLLRHIKL [46F_47F_49N_50Q_52G_53R_54S_55F_67L_, Q9UKT9]",-2.31,-2.35,-2.54,-2.53
"FYCDQCGAEFTQKGNLLRHIKL [46F_47Y_49D_50Q_52G_53A_54E_55F_67L_, Q9UKT9]",-1.15,-2.26,-1.96,-3.08
"FNCPICGHAFTQKGNLLRHIKL [46F_47N_49P_50I_52G_53H_54A_55F_67L_, Q9UKT9]",-1.92,-2.91,-2.41,-1.74
"FWCPICGAEFTQKGNLLRHIKL [46F_47W_49P_50I_52G_53A_54E_55F_67L_, Q9UKT9]",2.47,2.5,1.96,0.113
"FDCNQCGHAFTQKGNLLRHIKL [46F_47D_49N_50Q_52G_53H_54A_55F_67L_, Q9UKT9]",-2.71,-2.67,-2.47,-2.94
"FKCDICGAEFTQKGNLLRHIKL [46F_47K_49D_50I_52G_53A_54E_55F_67L_, Q9UKT9]",-3.02,-3.75,-4.07,-2.58
"FKCSVCGHVFTQKGNLLRHIKL [46F_47K_49S_50V_52G_53H_54V_55F_67L_, Q9UKT9]",-3.06,-3.01,-3.11,-3.07
"FWCEQCGAQFTQKGNLLRHIKL [46F_47W_49E_50Q_52G_53A_54Q_55F_67L_, Q9UKT9]",0.92,2.94,0.838,-0.633
